Bioassay records (PubChem BioAssay)
Only some compounds are listed: those with a hit (about 3.3% of all), similar ones and a draw of the others.
Fh CTSL1 inh = cathepsin L1 inhibition, PFM18AAP counter-screen | recombinant F. hepatica cathepsin L1, Z-Leu-Arg-MCA fluorescence | inhibition, % at 5.96 µM | 300,000 tested, 0.49% active | AID 1906;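 active means inhibition above the mean of all tested compounds plus 3 SD, set per screening campaign, cut at about 17% in these data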
PHOSPHO1 inh = PHOSPHO1 (human) inhibition; Q8TCT1; recombinant PHOSPHO1, absorbance phosphatase assay; inhibition, % at 13.3 µM; 290,000 tested, 1.1% active; AID 1565; in the data active means inhibition above about 60%
Target sequence (Q8TCT1 whole entry, looked up): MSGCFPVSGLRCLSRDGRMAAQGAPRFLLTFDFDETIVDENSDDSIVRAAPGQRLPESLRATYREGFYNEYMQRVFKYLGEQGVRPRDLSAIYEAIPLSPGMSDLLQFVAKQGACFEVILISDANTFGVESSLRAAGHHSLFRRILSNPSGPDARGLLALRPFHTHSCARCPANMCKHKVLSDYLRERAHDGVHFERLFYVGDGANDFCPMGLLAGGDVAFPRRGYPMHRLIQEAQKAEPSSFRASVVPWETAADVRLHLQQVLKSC
CendR NRP1 mod = alters CendR peptide binding to human NRP-1; AID 602438; inhibition, % at 25 µM; 360,000 tested, 0.85% active; FAM-RPARPAR peptide binding to NRP-1, fluorescence polarization; O14786;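 active means inhibition or corrected inhibition above about 18%, plus a signal ratio from 0.5 to 1.5, limit read from the data, passing the limit was not always enough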
HNF4A DNA FP = change in binding of human HNF4 alpha to DNA | P41235 | HNF4a-FITC DNA binding, fluorescence polarization, 1 h | activity change, % at 10 µM | 360,000 tested, 0.3% active | AID 1224865; in the data active means activity change above about 30%, passing the limit was not always enough
Rpn11 block = inhibitors of human proteasome Rpn11; O00487; human 26S proteasome, Ub4-pepOG fluorescence polarization; 20S core pre-blocked with epoxomicin; inhibition, % at 20 µM; 360,000 tested, 0.59% active; AID 588493;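 active means inhibition at 20 µM, scaled to each plate's controls, above about 33%, limit read from the data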
Target sequence (O00487 whole entry, looked up): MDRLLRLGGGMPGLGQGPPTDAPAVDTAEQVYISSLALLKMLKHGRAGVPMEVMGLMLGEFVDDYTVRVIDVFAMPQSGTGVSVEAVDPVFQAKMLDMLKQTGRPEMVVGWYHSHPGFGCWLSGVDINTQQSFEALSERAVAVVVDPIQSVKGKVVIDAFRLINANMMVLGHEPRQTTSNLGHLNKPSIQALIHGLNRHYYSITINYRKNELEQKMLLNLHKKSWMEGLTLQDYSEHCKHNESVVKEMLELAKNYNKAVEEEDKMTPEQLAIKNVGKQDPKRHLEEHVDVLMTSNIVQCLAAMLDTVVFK
TPT1 inhibitor = blocks Candida albicans tRNA 2'-phosphotransferase; recombinant caTPT1, FP RNA substrate dephosphorylation; inhibition, % at 5 µM; 300,000 tested, 0.81% active; AID 1962;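 active means inhibition above the mean of all tested compounds plus 3 SD, set per screening campaign, cut at about 24% in these data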
Large screens that a line does not name were inactive.

COC(=O)Cc1ccc(NC(=S)NCCSc2ccc(C)cc2)cc1	CendR NRP1 mod 29.2
CC(C)(C)c1ccc(S(=O)(=O)N2CCN(c3ncccn3)CC2)cc1	CendR NRP1 mod 27
CC1=C(C(=O)OCC2CCCO2)C(c2ccccc2)NC(=O)N1 (centres undefined)	CendR NRP1 mod 28.0
Cc1ccc2cc(CCNC(=O)C(C)C)c(=O)[nH]c2c1C	none
Cc1ccc(C)c2[nH]c(=O)c(C(c3nnnn3C3CCCC3)N3CCOCC3)cc12 (centres undefined)	none
O=C(Nc1ccc2c(c1)OCO2)C1CCCCN1S(=O)(=O)c1ccc(F)cc1 (centres undefined)	none
COc1ccc(C(=O)COC(=O)C(CCSC)NS(=O)(=O)c2ccc(Cl)cc2)cc1 (centres undefined)	CendR NRP1 mod 26
C[C@H]1CN([C@@H](C)CO)C(=O)c2cc(NC(=O)Nc3cccc4ccccc34)ccc2O[C@@H]1CN(C)Cc1ccc(-c2ccccc2)cc1	CendR NRP1 mod 25 (no result: Fh CTSL1 inh, PHOSPHO1 inh, TPT1 inhibitor)
Cc1cnc(NC(=O)c2ccc(-c3nc4ccccc4s3)o2)s1	PHOSPHO1 inh 105
CC(C)N=c1c([N+](=O)[O-])nn(C)n1O	none
COc1cnc(-c2ccccn2)nc1Oc1ccccc1	none
CCOC(=O)C[C@H]1c2cc(F)ccc2S(=O)(=O)N1C(C)C	none (no result: PHOSPHO1 inh)
COc1cc(NC(=O)CCc2nnc3ccc(N4CCN(c5cccc(OC)c5)CC4)nn23)cc(OC)c1	Fh CTSL1 inh 66
COc1ccc(N(C)C(=O)C2CCCN2S(=O)(=O)c2cccc3nsnc23)c(OC)c1 (centres undefined)	PHOSPHO1 inh 63.6
CC(C)(C)NC(=O)C(c1ccc(O)cc1)N(C(=O)CCC(=O)Nc1nccs1)c1ccccc1F (centres undefined)	CendR NRP1 mod 29
CCCCC(C(=O)O)C(C)CC(=O)Nc1ccn(-c2ccccc2)n1 (centres undefined)	CendR NRP1 mod 45
COc1ccc2[nH]c3c(=O)n(CCCCC(=O)N4CCCC4)c(=S)[nH]c3c2c1	PHOSPHO1 inh 100.2
N=c1c2c(n(Cc3ccc(Cl)cc3)c3c1CCC3)CCC2	HNF4A DNA FP 41.9
CN(c1ccccc1)S(=O)(=O)c1ccc(C(=O)NCc2cccs2)cc1	none
CC1(C)Cc2c(sc3ncn(N)c(=N)c23)CO1	none
CC1CC(C)CN(CCCNC(=O)CN2C(=O)CSc3ccc(S(=O)(=O)N4CCOCC4)cc32)C1 (centres undefined)	CendR NRP1 mod 19
CSc1cccc(CN2CCN(CCc3ccccc3)C(CCO)C2)c1 (centres undefined)	none
COc1ccc(CCNC(=O)COc2cc(O)c3c(c2)OC(C)(C)CC3=O)cc1OC	none
COc1ccc(CCN2C(=O)NC(NS(=O)(=O)c3ccc(NC(C)=O)cc3)(C(F)(F)F)C2=O)cc1OC (centres undefined)	PHOSPHO1 inh 64
CCCCN(C=O)c1c(CC)nc2ccc(C(=O)Nc3cc(-c4ccccc4)ccc3OC)cn12	none (no result: Fh CTSL1 inh, PHOSPHO1 inh, TPT1 inhibitor)
COc1ccc(NCc2ccsc2)cc1	none (no result: PHOSPHO1 inh)
COc1ccc(C(=O)Nc2ccnn2C2CCN(C(C)CSC)CC2)cc1 (centres undefined)	none
CC(Cc1ccccc1)NC(=O)CC(c1ccccc1)c1ccccc1O (centres undefined)	none
CCOc1cc(C#N)c(NC(=O)Cn2nnc3ccccc32)cc1OCC	HNF4A DNA FP 34
COc1cc(C(=O)COC(=O)C2CCCCC2)cc(OC)c1OC	none (no result: Fh CTSL1 inh, PHOSPHO1 inh, TPT1 inhibitor)
Cc1ccccc1-c1cc2nc(NCc3ccccc3)n(C)c(=O)c2s1	none (no result: Fh CTSL1 inh, PHOSPHO1 inh, TPT1 inhibitor)
COc1ccc(C(=O)C(CO)Oc2ccccc2OC)cc1OC (centres undefined)	none
Cc1ccc(-n2c(C)cc(-c3csc(N)n3)c2C)cc1	none
OCCOCCn1c(CCNc2nc(-c3ccc(Cl)cc3)cs2)nc2cc(Cl)c(Cl)cc21	CendR NRP1 mod 36 (no result: PHOSPHO1 inh)
COc1cc(CCNC(=O)c2ccccc2NC(=O)C2=C(C)OCCS2)cc(OC)c1OC	PHOSPHO1 inh 64
CCN(CC(=O)Nc1ccccc1C(F)(F)F)C(=O)COc1cccc2c1OC(C)(C)C2	none (no result: PHOSPHO1 inh)
Cc1ccccc1Nc1nc(-c2sc(NC(=O)c3ccccc3)nc2C)cs1	PHOSPHO1 inh 69.4 (no result: CendR NRP1 mod, HNF4A DNA FP, Rpn11 block)
O=C1C=C(N2CCN(c3ccccn3)CC2)C(=O)c2c(O)ccc(O)c21	none (no result: Fh CTSL1 inh, PHOSPHO1 inh, TPT1 inhibitor)
CC/C=C(/NC(C)=O)c1ccccc1	none (no result: Fh CTSL1 inh, PHOSPHO1 inh, TPT1 inhibitor)
O=C(Cn1cnc(Cl)c1Cl)c1ccc(F)cc1	none
Cc1cc(-c2csc(N)n2)c(C)n1C	PHOSPHO1 inh 86
C=CCC1NS(=O)(=O)OCC1NC(=O)OCC(Cl)(Cl)Cl (centres undefined)	Fh CTSL1 inh 20.0
Cn1c(=O)c2[nH]c(CCNC(=O)c3ccccc3)nc2n(C)c1=O	CendR NRP1 mod 18 (no result: Fh CTSL1 inh, PHOSPHO1 inh, TPT1 inhibitor)
Cc1cccc(C(=O)O/N=C(\N)c2ccc(Cl)cc2)c1	none (no result: PHOSPHO1 inh)
CC(C)OCCCNC(=S)Nc1ccc(S(N)(=O)=O)cc1	PHOSPHO1 inh 86
O=C(OC1CCCCC1)c1ccc2c(c1)C1C=CCC1C(C(=O)O)N2 (centres undefined)	PHOSPHO1 inh 83 (no result: Fh CTSL1 inh, CendR NRP1 mod, HNF4A DNA FP, Rpn11 block, TPT1 inhibitor)
CN1CCOCCOCCN(C)C1=O	none
Cc1ccc(S(=O)(=O)Nc2nnc(CC(C)(C)C)s2)cc1	none (no result: PHOSPHO1 inh)
CS(=O)(=O)c1cnc(-c2ccccc2)nc1Oc1ccc(Cl)cc1	CendR NRP1 mod 23.0
CCn1ccnc1CN(C)Cc1nc(-c2ccccc2)no1	PHOSPHO1 inh 60
COc1cccc(C(C[N+](=O)[O-])c2c(C)[nH]n(-c3ccccc3)c2=O)c1 (centres undefined)	Fh CTSL1 inh 101.2
COC(=O)c1c(NC(=O)c2ccco2)sc(C(=O)N(C)C)c1C	none
O=C(c1cc([N+](=O)[O-])cc([N+](=O)[O-])c1)N1CCN(Cc2ccc3c(c2)OCO3)CC1	none
C=CCn1c(SCC(C)=O)nc2scc(-c3ccco3)c2c1=O	Fh CTSL1 inh 23
CCn1c(SCC(=O)N(Cc2ccccc2)C2CCS(=O)(=O)C2)nc2ccccc2c1=O (centres undefined)	PHOSPHO1 inh 63
COC(C[C@H]1O[C@@H]1C(=O)COCc1ccccc1)OC	none (no result: PHOSPHO1 inh, CendR NRP1 mod, HNF4A DNA FP, Rpn11 block)
Cc1cc(NO)nc(-c2ccc(Br)cc2)n1	PHOSPHO1 inh 96
CC(=O)Nc1ccccc1NS(=O)(=O)c1ccccc1[N+](=O)[O-]	none
CCCCN1CC[C@H]2C=CC[C@@H](C(=O)Nc3ccc(Cl)cc3Cl)[C@H]2C1=O	CendR NRP1 mod 33.5 (no result: PHOSPHO1 inh)
O=C1c2nccnc2C(=O)N1Cc1ccccc1	none (no result: Fh CTSL1 inh, PHOSPHO1 inh, TPT1 inhibitor)
CC(=O)Nc1c(O)nc(SCC(=O)Nc2c(C)cccc2C)[nH]c1=O	none
CCOc1ccc(OCCCC(=O)N(C)CC(=O)Nc2ccc(N3CCOCC3)cc2)cc1	none (no result: PHOSPHO1 inh)
O=C1C2C(c3ccccc3)C=CC(c3ccccc3)C2C(=O)N1CCCO (centres undefined)	CendR NRP1 mod 22
Cc1nn(-c2ccccc2)c(C)c1C(=O)OCC(=O)N1c2ccccc2NC(=O)C1(C)C	CendR NRP1 mod 30.5
